Source: PubChem BioAssay (NCI)
Compounds without any hit were thinned out: in the full panel of roughly 83,000, 20% have a hit.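 Results are percent growth after 48 hours of single-concentration exposure. 100 means growth as in untreated cells, lower positive values show inhibition; negative values down to -100 show cell death.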 Activity calls are given as the source filed them. The calls were made as follows: active = growth percent below 10; inactive = the rest.

What was measured:
Assay in all cases: NCI-60 one-dose screen, 48 h (100 = growth as untreated, 0 = no growth, -100 = all killed)
Conditions in all cases: 10 µM unless noted
[1] = test system: SR leukemia
[2] = test system: RPMI-8226 leukemia
[3] = test system: OVCAR-8 ovarian
[4] = test system: OVCAR-5 ovarian
[5] = test system: OVCAR-4 ovarian
[6] = test system: SK-OV-3 ovarian
[7] = test system: IGROV1 ovarian
[8] = test system: OVCAR-3 ovarian
[9] = test system: HS 578T breast
[10] = test system: NCI/ADR-RES ovarian
[11] = test system: T-47D breast
[12] = test system: BT-549 breast
[13] = test system: MDA-MB-435 melanoma
[14] = test system: SW-620 colon
[15] = test system: MCF7 breast
[16] = test system: HCT-116 colon
[17] = test system: HCC-2998 colon
[18] = test system: KM12 colon

Measured: growth

COC(=O)[C@@H]1CCCN1C(=O)[C@@H]1CCCN1C(=O)[C@H](Cc1ccccc1)NC(=S)Nc1cc(C(F)(F)F)cc(C(F)(F)F)c1
inactive: [1] 80.9% | [2] 43.9% | [3] 41.6% | [4] 88.4% | [5] 77.9% | [6] 98.1% | [7] 108% | [8] 24.6% | [9] 83.7% | [10] 67.4% | [11] 92.3% | [12] 81.1% | [13] 86.5% | [14] 93% | [15] 67.1% | [16] 69% | [17] 93.3% | [18] 45.1%

O=C1c2cc3c(cc2-c2c1c1ccc(F)cc1c(=O)n2C[C@H](O)[C@@H](O)[C@H](O)CO)OCO3
active: [1] 0.151% | [2] -0.286% | [3] 0.0181% | [4] -29.8% | [6] -20.8% | [8] -20.3% | [9] 0.229% | [10] 4.78% | [11] -4.06% | [12] -21.3% | [13] -76.2% | [14] 7.68% | [15] 4.18% | [16] 9.8% | [17] -8.31% | [18] 7.39%
inactive: [5] 15.4% | [7] 17.7%

O=CNc1ccc2c(c1)Cc1cccc(NC=O)c1-2
inactive: [1] 108% | [2] 103% | [3] 99.5% | [4] 89.6% | [5] 112% | [6] 104% | [7] 103% | [8] 90.2% | [9] 97.1% | [10] 99.7% | [11] 96.8% | [12] 94.1% | [13] 100% | [14] 98.2% | [15] 86.1% | [16] 95.2% | [17] 97.4% | [18] 67.8%

CCOC(=O)c1c(C)oc2ncnc(N3CCN(C(=O)COc4ccc(SC)cc4)CC3)c12
inactive: [1] 84.3% | [2] 81.6% | [3] 87.6% | [4] 98.2% | [5] 75% | [6] 86.1% | [7] 90.4% | [8] 100% | [9] 81.7% | [10] 85.7% | [11] 61.7% | [12] 90.8% | [13] 103% | [14] 102% | [15] 92.6% | [16] 91.6% | [17] 110% | [18] 95.6%

CCCOc1cc2ccccc2cc1C(=O)Nc1nc(NC)c2c(ccc3nccc32)[nH]1
active: [1] -49.3% | [2] -46% | [3] -33.2% | [4] -61.4% | [5] -58.5% | [6] -86.9% | [7] -67.2% | [8] -76% | [9] -56.3% | [10] -17% | [11] -52.5% | [12] -27.4% | [13] -89.2% | [14] -75% | [15] -61.9% | [16] -72.3% | [17] -70.5% | [18] -72.2%

O=C(CCN1C(=O)/C(=C/c2ccc(Cl)cc2)SC1=S)NCCCN1CCOCC1
inactive: [1] 102% | [2] 103% | [3] 92.4% | [4] 103% | [5] 102% | [6] 88.2% | [7] 110% | [8] 105% | [9] 90.9% | [10] 98.9% | [11] 90.8% | [12] 106% | [13] 98.9% | [14] 100% | [15] 90.1% | [16] 98.7% | [17] 105% | [18] 104%

CNc1ccc(-c2cc(=O)oc3ccc(Cl)cc23)cc1
inactive: [2] 18.7% | [3] 16.6% | [4] 55.6% | [5] 62.6% | [7] 50.1% | [9] 16% | [10] 12.4% | [11] 66.8% | [12] 21.8% | [14] 23.3% | [15] 18.3% | [16] 10% | [17] 31.6% | [18] 15%
active: [1] 9.27% | [6] 9.16% | [8] 9.85% | [13] -11.5%

CC1=C[C@H]2c3c(c(O)c(O)c4oc5c(C)cccc5c(=O)c34)[C@H](c3cc(O)c(O)c4oc5c(C)cccc5c(=O)c34)[C@H]2C(C)(C)C1
active: [1] 3.62% | [7] 1.21% | [9] -6.09% | [10] 4.23% | [13] -17.3% | [15] 9.38% | [16] 1.97% | [18] 7.31%
inactive: [2] 23.4% | [3] 18.1% | [4] 30.4% | [5] 11.3% | [6] 19.1% | [8] 13.8% | [11] 13.7% | [12] 27.2% | [14] 18.7% | [17] 11.2%

COc1ccc(N=Nc2nccs2)c(O)c1
inactive: [1] 11.5% | [2] 21.6% | [3] 20.2% | [4] 87.2% | [5] 22.4% | [6] 52.4% | [7] 25% | [8] 33.1% | [9] 85.3% | [10] 14.4% | [11] 36.5% | [12] 74.1% | [13] 58.7% | [14] 34.4% | [15] 20.4% | [16] 22.3% | [17] 60.8% | [18] 33.3%

COc1cc2c(cc1-c1c(C)noc1C)ncc1nc(C3CCC(F)(F)CC3)n([C@H](C)COC(F)F)c12
inactive: [1] 22.7% | [2] 18.5% | [3] 44.3% | [4] 82.5% | [5] 48.1% | [6] 10.5% | [7] 40.6% | [8] 39.6% | [9] 13.9% | [10] 40.1% | [11] 46% | [12] 61.9% | [13] 36.8% | [14] 57.3% | [15] 18.7% | [16] 33% | [17] 46.4% | [18] 45.4%

OCc1ccc(N2CCc3cccc(F)c3C2)cc1Cl
inactive: [1] 87.6% [0.1 µM] | [2] 71.4% [0.1 µM] | [3] 91.4% [0.1 µM] | [5] 32.7% [0.1 µM] | [6] 72.5% [0.1 µM] | [7] 21.2% [0.1 µM] | [8] 11.8% [0.1 µM] | [9] 99.2% [0.1 µM] | [10] 87% [0.1 µM] | [12] 114% [0.1 µM] | [13] 111% [0.1 µM] | [14] 34.5% [0.1 µM] | [15] 12.8% [0.1 µM] | [16] 18.1% [0.1 µM] | [17] 81% [0.1 µM] | [18] 101% [0.1 µM]
active: [4] -11.7% [0.1 µM] | [11] 1.88% [0.1 µM]

COc1ccc(C2CC(c3ccc(Cl)cc3)=NN2/C=C2\SC(=S)N(NC(=O)Cc3ccccc3Nc3c(Cl)cccc3Cl)C2=O)cc1 (stereo unspecified)
inactive: [1] 16.8% | [2] 71.9% | [3] 23.3% | [4] 86.3% | [5] 74.7% | [6] 77.9% | [7] 38.9% | [8] 84.4% | [9] 75.6% | [10] 82% | [11] 49.5% | [12] 79% | [13] 89.3% | [14] 90% | [15] 74.1% | [16] 56.3% | [17] 90.4% | [18] 85.4%

CCN(CC)CCCCNc1c2ccc(Cl)cc2nc2ccc(OC)cc12
active: [1] -19% | [2] -33.9% | [3] 5.44% | [4] -12.2% | [5] -50.2% | [6] 7.93% | [7] 3.67% | [8] -25.8% | [9] -23.2% | [10] 4.68% | [11] -16.9% | [12] -29.5% | [13] -89.2% | [14] -24.8% | [15] -30% | [16] -39.5% | [17] -78.6% | [18] -6.4%

O=C1c2ccccc2C(=O)c2c1ccc1[nH]c(-c3cccs3)nc21
inactive: [1] 37.4% | [2] 63.7% | [3] 81.5% | [4] 88.5% | [5] 102% | [6] 107% | [7] 89.7% | [8] 82.8% | [9] 99.2% | [10] 78.7% | [11] 56.1% | [12] 65.5% | [13] 101% | [14] 90.7% | [15] 66.4% | [16] 70.5% | [17] 99.3% | [18] 70.5%

CC(O)CN1CC(O)=C(c2nc3ccccc3s2)C1=N (stereo unspecified)
inactive: [1] 93.1% | [2] 101% | [3] 116% | [4] 93.9% | [5] 106% | [6] 113% | [7] 99% | [8] 117% | [9] 104% | [10] 85.1% | [11] 104% | [12] 109% | [13] 98.9% | [14] 108% | [15] 96.3% | [16] 109% | [18] 117%
active: [17] 8.02%

N#Cc1nnn(-c2ccc(S(N)(=O)=O)cc2)c1NC(=O)CCl
inactive: [1] 96.1% | [2] 91.4% | [3] 101% | [4] 96.6% | [5] 103% | [6] 96.6% | [7] 104% | [8] 106% | [10] 102% | [11] 95.2% | [12] 97.1% | [13] 99.6% | [14] 102% | [15] 90.9% | [16] 94.6% | [17] 106% | [18] 94.9%
active: [9] 0.129%

Cn1nc(N)c2cc([C@@H]3Nc4ccc5[nH]ncc5c4[C@H]4C5CCC(C5)[C@@H]34)ccc21 (stereo partly specified)
active: [8] -16.2% | [10] 3.15% | [13] -66.6%
inactive: [1] 14.7% | [2] 47.8% | [3] 38.2% | [4] 35.1% | [5] 41.4% | [6] 41.7% | [7] 27.3% | [9] 20.6% | [11] 43.6% | [12] 38% | [14] 22.4% | [15] 18.8% | [16] 14.5% | [17] 18% | [18] 16.6%
